# In PubChem BioAssay (NCI):
# About 79,000 compounds went through this panel and 15% of them were active in at least one assay; those are over-represented in the sample as a whole. A number with no mark means an inactive call. The source made the active and inactive calls. Rule as the data show it: active = growth inhibition above about 70%; inactive = the rest.
# Experiments:
# [1] = NCI Yeast Anticancer Drug Screen. Data for the rad50 strain (AID 155);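 also: 0% = growth of vehicle-only cultures of the same strain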; conditions: S. cerevisiae rad50 strain growth inhibition; at 50.0 µM; active compounds read high
# In short: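 Genetically altered yeast (DNA repair pathway); compound treatment; growth inhibition vs vehicle ctrl.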
# [2] = NCI Yeast Anticancer Drug Screen. Data for the mec2-1 strain (AID 157); conditions: S. cerevisiae mec2-1 strain, at 50.0 µM, active compounds read high
# In short: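 Cells of the genetically defined mec2-1 yeast strain are incubated with test compound. Inhibition of growth is calculated against vehicle-treated controls.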
# [3] = NCI Yeast Anticancer Drug Screen. Data for the sgs1 mgt1 strain (AID 161);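 also: 0% = growth of cultures given vehicle only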; conditions: S. cerevisiae sgs1 mgt1 strain, at 50.0 µM, active compounds read high
# In short: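 Test agents were incubated with a DNA-repair-mutant yeast strain. Growth was then read and compared against vehicle-treated controls.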
# [4] = NCI Yeast Anticancer Drug Screen. Data for the cln2 rad14 strain (AID 165);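 also: 0% = growth equal to vehicle treated cultures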; conditions: S. cerevisiae cln2 rad14 strain, at 50.0 µM, active compounds read high
# In short: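 The screen exposed genetically defined yeast (cln2 rad14) to test compounds and scored growth inhibition relative to vehicle-treated controls.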
# [5] = NCI Yeast Anticancer Drug Screen. Data for the bub3 strain (AID 167); conditions: S. cerevisiae bub3 mutant strain, at 50.0 µM, active compounds read high
# In short: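 Yeast carrying a defined mutation is treated with each compound, and growth is compared with that of vehicle-exposed cells to give inhibition.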
# [6] = NCI Yeast Anticancer Drug Screen. Data for the mlh1 rad18 strain (AID 175); conditions: S. cerevisiae mlh1 rad18 strain growth inhibition; at 50.0 µM; active compounds read high
# In short: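 Compound-treated yeast growth, normalised to vehicle controls. Strain bears defined DNA repair mutations.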
Structure (SMILES),growth inhibition [1],growth inhibition [2],growth inhibition [3],growth inhibition [4],growth inhibition [5],growth inhibition [6]
NNc1nncn1N,-5.25%,-10.9%,-23.4%,51.3%,-17.5%,-6.25%
OCCNC1CCCCC1,5.15%,-1.65%,-13.8%,-1.8%,3.55%,-16.1%
N/C(=N/N=C/c1ccc(O)cc1)N[N+](=O)[O-],-2.4%,-29.6%,-14.3%,-31.5%,-6.75%,9%
Cc1cc(NC(=O)/C=C/c2ccc([N+](=O)[O-])cc2Cl)ccc1S(=O)(=O)F,-30.5%,-8.5%,-5.6%,-17.4%,2.85%,-32.5%
CNC(=O)Oc1cc(C)cc(C(C)C)c1,14.3%,0.05%,1.6%,9.15%,1.3%,6%
Nc1ccc([N+](=O)[O-])cc1N,9.15%,-14.7%,-12.8%,-36.9%,-17.4%,10.2%
CN(C)/N=C(\N)c1nnn(C)n1,-4.45%,-14.2%,-15.2%,-32.8%,-11.2%,-0.3%
N#CC(C#N)=Cc1ccc(C=C(C#N)C#N)cc1,-30.4%,-40.5%,-15.9%,-14.8%,-15.8%,-8.75%
O=NN(CCCl)C(=O)O,5.55%,-9.05%,-5.25%,-42.8%,10.9%,11.9%
O=S(=O)(c1ccccc1)N1CC1CI (stereo unspecified),3.45%,2.7%,13.9%,10.6%,7.9%,1.75%
CCOC(=O)C(O)(c1ccccc1)c1ccccc1,2.05%,-5.95%,6.85%,16.8%,-3.35%,31%
CCOP(=O)(OCC)Oc1ccc(S(C)=O)cc1 (stereo unspecified),-1.95%,-14.8%,-1%,-10.2%,8.75%,-0.25%
CCCC[S][Sn-]([CH2]CCC)([CH2]CCC)[CH2]CCC,98.7% (active),98.7% (active),99.2% (active),98.5% (active),99% (active),99% (active)
Cc1ccc(C)c(NP(=O)(Nc2cc(C)ccc2C)N(CCCl)CCCl)c1,30.2%,-4.4%,30.2%,8.1%,9.8%,-8.55%
Cc1cc(C)[c]([Hg][Cl])c(C)c1,98.5% (active),98.7% (active),98.7% (active),96.2% (active),98.7% (active),97.8% (active)
CN(C)C(=O)Oc1ccc(Cl)cc1Cl,9.2%,18.1%,-5.8%,-7.3%,-9.35%,32.6%
C=CC1CC=CCC1 (stereo unspecified),-7.1%,-5.2%,9.15%,-25.2%,-0.55%,-11.9%
NC1=Nc2ccccc2Sc2ccccc21,-19.2%,-38.8%,-44.5%,2.5%,-23.5%,-33.8%
C=C(C)c1ccccc1 (tested in a mixture with another compound),28%,9.05%,-19.9%,-8.8%,-3.2%,10.6%
Cc1ccc(P(=S)(c2ccccc2)c2ccccc2)c2ccccc12,9.9%,0.45%,-1.5%,10.6%,20%,-4.25%
C[N+]1(C)C2CCC1CC(OC(=O)C(CO)c1ccccc1)C2 (stereo unspecified),18.7%,-21.6%,-6%,-28.4%,-51.5%,-5.95%
